TDP1 cell CPT – DT40-hTDP1 cell growth loss with CPT | chicken DT40 Tdp1-/-;hTDP1 cells + 20 nM CPT, ATP luminescence, 48 h | Potency, µM (doses to about 46.2 µM), without a hit: top-dose activity change, negative = growth inhibition, usual class: inhibitors | 420,000 tested, 12% active | AID 686979; note: potency is the fitted concentration of half-maximal effect; % is set by controls: 0 for no effect and ±100 for the full control effect; nearly all actives have a fitted effect of over 55% in size
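Chicken DT40 Tdp1-/- cells stably complemented with human TDP1 were seeded at 400 cells/well in medium containing 20 nM camptothecin, exposed to pin-transferred compounds, and grown at 37 °C for at least 48 hr. Viability was read as ATP luminescence.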
TDP1 inh – blocks human tyrosyl-DNA phosphodiesterase 1; recombinant TDP1, AlphaScreen DNA substrate cleavage; Potency, µM (series often up to 130 µM), inactives show at the top dose activity change, negative = inhibition, hits mostly inhibitors; 350,000 tested, 0.28% active; Q9NUW8; AID 485290; note: potency is the fitted concentration of half-maximal effect; % is set by controls: 0 for no effect and ±100 for the full control effect; nearly all actives have a fitted effect of over 40% in size
Target sequence (Q9NUW8 whole entry, looked up): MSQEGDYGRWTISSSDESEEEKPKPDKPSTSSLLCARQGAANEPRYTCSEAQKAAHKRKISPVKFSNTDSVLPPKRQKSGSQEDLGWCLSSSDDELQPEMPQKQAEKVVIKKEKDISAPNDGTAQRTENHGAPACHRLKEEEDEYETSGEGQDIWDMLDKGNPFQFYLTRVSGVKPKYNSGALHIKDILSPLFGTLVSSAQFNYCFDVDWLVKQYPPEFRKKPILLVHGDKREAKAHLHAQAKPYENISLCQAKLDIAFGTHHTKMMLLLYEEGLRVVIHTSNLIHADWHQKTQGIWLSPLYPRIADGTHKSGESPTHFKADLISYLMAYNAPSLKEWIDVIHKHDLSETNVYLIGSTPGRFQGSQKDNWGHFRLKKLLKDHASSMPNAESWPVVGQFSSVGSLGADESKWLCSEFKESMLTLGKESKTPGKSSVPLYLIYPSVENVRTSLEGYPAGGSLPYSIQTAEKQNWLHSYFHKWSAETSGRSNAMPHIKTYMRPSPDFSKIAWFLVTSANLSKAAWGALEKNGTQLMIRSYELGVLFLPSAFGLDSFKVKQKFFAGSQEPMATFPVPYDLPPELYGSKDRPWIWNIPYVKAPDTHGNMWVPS
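AlphaScreen read-out: signal falls as enzyme removes the 3' tyrosine-FITC from a 5'-biotinylated DNA oligo (15 nM, 5 min, RT). Enzyme was E. coli-made recombinant Tdp1 at 1 nM, exposed to compound for 15 min beforehand; beads 10 ug/ml, 10 min.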
HepG2 viability – kills HepG2 cells in TGF-b inhibitor counter-screen; HepG2 CAGA-GFP viability, ATP luminescence, 18 h; Potency, µM (doses to about 46.1 µM), inactives show at the top dose activity change, negative = cytotoxicity, usual class: cytotoxic; 410,000 tested, 0.76% active; note: potency is the fitted concentration of half-maximal effect
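HepG2 CAGA-GFP cells (1000/well, DMEM with 1% FBS) received compound, then TGF-beta at 500 pg/mL final, and were incubated 18 hours at 37 degrees C. Viability was read by CellTiter-Glo luminescence. Media-only wells were set as complete cell-killing and DMSO as no toxicity.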
IL1B secr inh – blocks inflammasome-driven IL-1 beta release; THP-1 LPS/ATP IL-1B secretion, AlphaLISA, 16 h; hits give low values; activity change, % at 57.5 µM; 360,000 tested, 4.7% active; in the data active = activity change below about -50%; inconclusive = mostly about -30% to -49%; note: % is set by controls: 0 for no effect and ±100 for the full control effect
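THP-1 cells pretreated 1 hr with compounds (up to 57.5 uM final), then stimulated with LPS (250 ng/mL final) plus ATP (1.25 mM final); secreted IL-1B measured by AlphaLISA after 16 hr, decreased signal indicating inhibition.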
TGFb inhibitor – inhibitors of TGF-b signaling; HepG2 CAGA-GFP TGF-b/SMAD3 reporter, GFP fluorescence, 18 h; TGF-beta stimulated, 500 pg/mL final; Potency, µM (doses to about 46.1 µM), for inactives: top-dose activity, negative = inhibition, actives largely listed as inhibitors; 410,000 tested, 1.2% active; AID 588855; note: potency is the fitted concentration of half-maximal effect; % is set by controls: 0 for no effect and ±100 for the full control effect; nearly all actives have a fitted effect of over 65% in size
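Per well, imaged GFP fluorescence of HEPG2 CAGA-GFP cells gives the signal; cells get compound, then TGF-beta (500 pg/mL final), 18 h at 37 degrees C; %Activity versus -TGF-beta and +DMSO controls.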
TDP1 cell noCPT – qHTS for Inhibitors of human tyrosyl-DNA phosphodiesterase 1 (TDP1): qHTS in cells in absence of CPT | DT40 Tdp1-/- hTDP1 cells, no CPT, ATP luminescence, 48 h | Potency, µM (doses to about 46.2 µM), for the others: at the highest dose activity change, negative = growth inhibition, hits mostly inhibitors | 420,000 tested, 15% active; note: potency is the fitted concentration of half-maximal effect; % is set by controls: 0 for no effect and ±100 for the full control effect; nearly all actives have a fitted effect of over 55% in size
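Compound effects on proliferation are scored in DT40 Tdp1-/-;hTDP1 cells in the absence of CPT. ATP levels (CellTiter-Glo luminescence) are recorded after a ≥48 hr, 37 °C incubation.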
An asterisk follows results filed as active; [ ] = dose if it differs, or a comment. Compounds with a hit are over-represented: about 19% of the library has one in this group of screens. Unless noted, calls come from the whole dose curve; as a rule, active = well fitted curve in the direction sought with a large enough effect; inconclusive = small, poorly fitted or top-dose-only effect, or another doubt; inactive = no such curve, though single readings can be large; an effect the other way counts as inactive or inconclusive.

For COC(=O)[C@@H]1C[C@@]2(Br)c3ccccc3N(S(=O)(=O)c3ccccc3)[C@H]2N1C(=O)OC the results were TDP1 cell CPT inconclusive, HepG2 viability -1%, IL1B secr inh -6, TGFb inhibitor 10% and TDP1 cell noCPT inconclusive.
`CC(C)c1nnc(NC(=O)CCc2ccccc2)s1` gave TDP1 cell CPT 3%, HepG2 viability -14%, IL1B secr inh -2, TGFb inhibitor 2% and TDP1 cell noCPT 10%.
`O=C(CCC(=O)N1CCSc2ccccc21)NCc1ccc(Cl)cc1` gave TDP1 cell CPT -24%, HepG2 viability -7%, IL1B secr inh -18, TGFb inhibitor -14% and TDP1 cell noCPT -20%.
`Nc1oc2ccccc2c1C(=O)Cc1ccccc1O[C@@H]1O[C@H](CO)[C@@H](O)[C@H](O)[C@H]1O` gave TDP1 cell CPT 21%, HepG2 viability -16%, IL1B secr inh -3, TGFb inhibitor 9% and TDP1 cell noCPT 5%.
Screening Cc1ccc(C(=O)N2C3C=CC(C3)C2(C(F)(F)F)C(F)(F)F)cc1 (stereo not drawn) returned TDP1 cell CPT -26%, TDP1 inh -1%, HepG2 viability 1%, IL1B secr inh 24, TGFb inhibitor inconclusive and TDP1 cell noCPT -23%.
For CCCN1CNc2c(c(=O)[nH]c(=S)n2CCc2ccccc2C)C1 the results were TDP1 cell CPT -29%, TDP1 inh -5% and TDP1 cell noCPT -24%.
`O=C(CSCC(=O)Nc1ccccc1)N/N=C/c1c(O)ccc2ccccc12` gave TDP1 cell CPT 4.5µM*, TDP1 inh 11%, HepG2 viability -25%, IL1B secr inh 108, TGFb inhibitor 9% and TDP1 cell noCPT 4.5µM*.
For CC1(C)[C@H]2CC[C@]1(C)[C@H](O)C2 the results were TDP1 cell CPT 10% and TDP1 cell noCPT -8%.
`Cc1ccc(NC(=O)Cc2ccc(-n3c(C)nc4cccnc43)cc2)c(Cl)c1` gave TDP1 cell CPT 5.2µM*, TDP1 inh 8%, HepG2 viability -15%, TGFb inhibitor inconclusive and TDP1 cell noCPT 4.1µM*.
For COc1ccc(CCNCc2ccc(-c3ccccc3)cc2)cc1OC the results were TDP1 cell CPT inconclusive, HepG2 viability -57%, IL1B secr inh -90*, TGFb inhibitor inconclusive and TDP1 cell noCPT 23µM*.
CC(C)c1ccc(NC(=S)N2CCCC(c3ccc(F)cc3)=N2)cc1 was read as TDP1 cell CPT inconclusive, TDP1 inh 5%, HepG2 viability -13%, IL1B secr inh -20, TGFb inhibitor -1% and TDP1 cell noCPT 29µM*.
`COc1ccc(NS(=O)(=O)c2cccc(C(=O)O)c2)cc1` gave TDP1 cell CPT 3%, TDP1 inh 2%, HepG2 viability 0%, IL1B secr inh -28, TGFb inhibitor -1% and TDP1 cell noCPT -3%.
Cc1ccccc1-c1cc2nc(NCCOc3ccccc3Cl)n(C)c(=O)c2s1 was read as TDP1 cell CPT inconclusive, HepG2 viability -43%, IL1B secr inh -12, TGFb inhibitor inconclusive and TDP1 cell noCPT inconclusive.
`NC(=O)CCCCC1CCSS1` (stereo not drawn) gave TDP1 cell CPT 7%, TDP1 inh 2% and TDP1 cell noCPT -3%.

Screening data: PubChem BioAssay, National Center for Advancing Translational Sciences (NCATS)
